System: CDKL5
Conditions: concentration: 1 μM, replicates: in singlicate; n = 1
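Also: KINOMEscan kinase panel screen.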

| SMILES | %Inh |
| --- | --- |
| N#CC1(c2cccc(C(=O)Nc3cccc(Oc4ccc5nc(NC(=O)C6CC6)sc5n4)c3)c2)CC1 | 0% |
| Cc1ccc(C)c(NC(=O)Nc2ccc(C)c(-c3ccc(C(=O)Nc4ccncc4)cc3)c2)c1 [GSK1398473] | 24% |
| O=C(Nc1n[nH]c2nc(-c3ccccc3O)ccc12)C1CC1 [SB-711880] | 0% |
| CCn1c(-c2nonc2N)nc2c(-c3ccccc3)ncc(OCCCN)c21.O=C(O)C(F)(F)F.O=C(O)C(F)(F)F [GSK260205] | 0% |
| Cl.Cl.NC(CNC(=O)c1cc(Br)c(-c2ccnc3[nH]ccc23)s1)c1ccccc1 (stereo not drawn) [GSK1322949] | 5% |
| CCOc1nccc(-c2c(-c3ccc(F)cc3)ncn2C2CCNCC2)n1 [SB-249175] | 7% |
| COc1cccc2c(-c3ccncc3)c(-c3ccc(F)cc3)nn12 [GW468513] | 0% |
| CC(C)c1nc(-c2cccc(NS(=O)(=O)c3c(F)cccc3F)c2)c(-c2ccnc(Nc3ccc(N4CCOCC4)nc3)n2)s1.Cl [GSK1723980] | 97.8% |
| O=C(Nc1n[nH]c2cc(-c3cccs3)ccc12)C1CC1 [SB-731284] | 14% |
| Cc1ccc(NC(=O)c2cccc(N3CCCCC3)c2)cc1-c1ccc(C(=O)NCC2CC2)cc1 [GSK1917008] | 7% |
| Cl.O=C(Nc1ccc(Oc2ccc3[nH]c(NC(=O)c4ccco4)nc3c2)cc1)Nc1cc(C(F)(F)F)ccc1F [GW683134] | 0% |
| Cn1cc(-c2ccc3c(c2)CCN3C(=O)Cc2cc(F)cc(C(F)(F)F)c2)c2c(N)ncnc21 [GSK2635225] | 0% |

From paper PMC5540273 (PLoS ONE, 2017)
